From PubChem BioAssay AID1159580 (chemical genetic matrix, 2015)
About 2,000 (36%) of roughly 5,500 compounds were called active. Roughly 18% stayed inconclusive and do not appear here. No stated cut-off is given here; in the data, active means normalized growth mostly below about 0.91 (no sharp cut-off); inconclusive means no clear call, values can overlap the other calls; inactive means mostly above about 0.92. The list shows a part of the results.

Test: chemical genetic growth profiling, strain panel (AID 1159580);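 further: tested at 20 µM; growth read once vehicle control cultures reached saturation at 30 °C; 1 = growth at the plate median or of vehicle wells; lower values mean less growth of the strain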
Conditions: growth OD

Measured: normalized growth

COC(=O)C1[C@H]2C[C@H]3c4[nH]c5ccccc5c4CCN3C[C@@H]2CC[C@@H]1O (some centres not stated)
inactive: S. cerevisiae deletion strains, locus YJR075W, strain HOC1, hits give low values 1.02 | S. cerevisiae deletion strains, locus YKL009W, strain mrt4, hits give low values 0.996 | S. cerevisiae deletion strains, locus YKL068W, hits give low values 1.01 | S. cerevisiae deletion strains, locus YKL085W, strain MDH1 (second series), hits give low values 1.01 | S. cerevisiae deletion strains, locus YKL085W, strain MDH1, hits give low values 1.01 | S. cerevisiae deletion strains, locus YKL160W, strain elf1, hits give low values 0.987 | S. cerevisiae deletion strains, locus YKL190W, strain CNB1, hits give low values 1.02 | S. cerevisiae deletion strains, locus YKR001C, strain vps1, hits give low values 1.02 | S. cerevisiae deletion strains, locus YKR026C, strain gcn3, hits give low values 0.971 | S. cerevisiae deletion strains, locus YKR091W, strain srl3, hits give low values 0.985 | S. cerevisiae deletion strains, locus YLL001W, strain dnm1, hits give low values 0.984 | S. cerevisiae deletion strains, locus YLL026W, hits give low values 0.965 | S. cerevisiae deletion strains, locus YLL041C, strain sdh2, hits give low values 0.974 | S. cerevisiae deletion strains, locus YLR027C, strain aat2, hits give low values 0.988 | S. cerevisiae deletion strains, locus YLR039C, strain RIC1, hits give low values 1.02 | S. cerevisiae deletion strains, locus YLR058C, strain SHM2, hits give low values 1.01 | S. cerevisiae deletion strains, locus YLR102C, strain apc9, hits give low values 1.02 | S. cerevisiae deletion strains, locus YLR113W, strain HOG1, hits give low values 1.01 | S. cerevisiae deletion strains, locus YLR221C, strain rsa3, hits give low values 1.01 | S. cerevisiae deletion strains, locus YLR258W, strain gsy2, hits give low values 0.98 | S. cerevisiae deletion strains, locus YLR262C, strain YPT6 (second series), hits give low values 0.974 | S. cerevisiae deletion strains, locus YLR262C, strain YPT6, hits give low values 1 | S. cerevisiae deletion strains, locus YLR268W, strain sec22, hits give low values 1.06 | S. cerevisiae deletion strains, locus YLR320W, strain mms22, hits give low values 1.02 | S. cerevisiae deletion strains, locus YLR330W, strain CHS5, hits give low values 1.01 | S. cerevisiae deletion strains, locus YLR342W, strain FKS1 (second series), hits give low values 1 | S. cerevisiae deletion strains, locus YLR342W, strain FKS1, hits give low values 0.981 | S. cerevisiae deletion strains, locus YLR357W, strain rsc2, hits give low values 0.985 | S. cerevisiae deletion strains, locus YLR370C, strain arc18, hits give low values 0.965 | S. cerevisiae deletion strains, locus YLR371W, strain rom2, hits give low values 1.02 | S. cerevisiae deletion strains, locus YLR384C, strain iki3, hits give low values 0.969 | S. cerevisiae deletion strains, locus YLR418C, strain cdc73, hits give low values 1.02 | S. cerevisiae deletion strains, locus YML016C, strain PPZ1, hits give low values 1.01 | S. cerevisiae deletion strains, locus YML032C, strain rad52, hits give low values 1.03 | S. cerevisiae deletion strains, locus YML120C, strain ndi1, hits give low values 0.966 | S. cerevisiae deletion strains, locus YML124C, strain tub3, hits give low values 1.01 | S. cerevisiae deletion strains, locus YMR058W, strain fet3, hits give low values 0.974 | S. cerevisiae deletion strains, locus YMR078C, strain ctf18, hits give low values 1.01 | S. cerevisiae deletion strains, locus YMR125W, strain sto1, hits give low values 0.981 | S. cerevisiae deletion strains, locus YMR129W, hits give low values 0.988 | S. cerevisiae deletion strains, locus YMR205C, strain PFK2, hits give low values 0.991 | S. cerevisiae deletion strains, locus YMR223W, strain ubp8, hits give low values 1.01 | S. cerevisiae deletion strains, locus YMR231W, strain pep5, hits give low values 0.978 | S. cerevisiae deletion strains, locus YMR263W, strain SAP30, hits give low values 1.03 | S. cerevisiae deletion strains, locus YMR307W, strain GAS1, hits give low values 0.952 | S. cerevisiae deletion strains, locus YNL067W, strain RPL9B, hits give low values 1.03 | S. cerevisiae deletion strains, locus YNL071W, strain lat1, hits give low values 0.976 | S. cerevisiae deletion strains, locus YNL128W, strain TEP1, hits give low values 1.02 | S. cerevisiae deletion strains, locus YNL153C, strain GIM3, hits give low values 1.01 | S. cerevisiae deletion strains, locus YNL183C, strain NPR1, hits give low values 0.981 | S. cerevisiae deletion strains, locus YNL209W, strain ssb2, hits give low values 0.959 | S. cerevisiae deletion strains, locus YNL233W, strain BNI4, hits give low values 1.01 | S. cerevisiae deletion strains, locus YNL248C, strain rpa49, hits give low values 0.998 | S. cerevisiae deletion strains, locus YNL250W, strain rad50, hits give low values 1.02 | S. cerevisiae deletion strains, locus YNL271C, strain bni1, hits give low values 1.02 | S. cerevisiae deletion strains, locus YNL298W, strain CLA4, hits give low values 1.02 | S. cerevisiae deletion strains, locus YNL307C, strain MCK1, hits give low values 1.02 | S. cerevisiae deletion strains, locus YNL322C, strain KRE1 (second series), hits give low values 0.973 | S. cerevisiae deletion strains, locus YNL322C, strain KRE1, hits give low values 1.02 | S. cerevisiae deletion strains, locus YNR049C, strain mso1, hits give low values 0.97 | S. cerevisiae deletion strains, locus YNR052C, strain pop2, hits give low values 1.02 | S. cerevisiae deletion strains, locus YOL006C, strain TOP1, hits give low values 1.06 | S. cerevisiae deletion strains, locus YOL012C, strain htz1 0.74 | S. cerevisiae deletion strains, locus YOL147C, strain pex11, hits give low values 1.02 | S. cerevisiae deletion strains, locus YOR001W, strain rrp6, hits give low values 0.961 | S. cerevisiae deletion strains, locus YOR061W, strain CKA2, hits give low values 1.01 | S. cerevisiae deletion strains, locus YOR069W, strain VPS5, hits give low values 1.01 | S. cerevisiae deletion strains, locus YOR070C, strain gyp1, hits give low values 0.983 | S. cerevisiae deletion strains, locus YOR080W, strain dia2, hits give low values 0.934 | S. cerevisiae deletion strains, locus YOR083W, strain WHI5, hits give low values 0.979 | S. cerevisiae deletion strains, locus YOR106W, strain vam3, hits give low values 0.949 | S. cerevisiae deletion strains, locus YOR136W, strain idh2, hits give low values 1.02 | S. cerevisiae deletion strains, locus YOR144C, strain elg1, hits give low values 1.01 | S. cerevisiae deletion strains, locus YOR184W, strain ser1, hits give low values 1.01 | S. cerevisiae deletion strains, locus YOR231W, strain MKK1, hits give low values 1.02 | S. cerevisiae deletion strains, locus YOR265W, strain rbl2, hits give low values 0.978 | S. cerevisiae deletion strains, locus YOR270C, strain vph1, hits give low values 0.935 | S. cerevisiae deletion strains, locus YOR290C, strain snf2, hits give low values 0.974 | S. cerevisiae deletion strains, locus YOR316C, strain cot1, hits give low values 1.02 | S. cerevisiae deletion strains, locus YPL051W, strain arl3, hits give low values 0.961 | S. cerevisiae deletion strains, locus YPL055C, strain LGE1, hits give low values 1.02 | S. cerevisiae deletion strains, locus YPL078C, strain atp4, hits give low values 0.963 | S. cerevisiae deletion strains, locus YPL106C, strain sse1, hits give low values 0.906 | S. cerevisiae deletion strains, locus YPL240C, strain hsp82, hits give low values 0.995 | S. cerevisiae deletion strains, locus YPL241C, strain CIN2, hits give low values 1.01 | S. cerevisiae deletion strains, locus YPL256C, strain CLN2, hits give low values 0.998 | S. cerevisiae deletion strains, locus YPR119W, strain clb2, hits give low values 1.02 | S. cerevisiae deletion strains, locus YPR141C, strain kar3, hits give low values 1.02 | S. cerevisiae deletion strains, locus YPR163C, strain tif3, hits give low values 1.02 | S. cerevisiae deletion strains, locus YPR167C, strain met16, hits give low values 1.02 | S. cerevisiae deletion strains, strain wtn01, hits give low values 1.04 | S. cerevisiae strains, strain wild type, hits give low values 1
